Compounds with a hit are over-represented: about 19% of the library has one in this group of screens.
HT1080 IDH1KD tx – HT-1080 IDH1 knockdown cell toxicity (counter line). HT-1080 IDH1 knockdown viability, ATP luminescence, 48 h. Potency, µM (doses to about 46.1 µM), inactives show top-dose activity, negative = toxicity, actives largely listed as cytotoxic. actives 2% (n = 360,000). AID 686971;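 further: potency means the concentration at half of the fitted maximal effect; 0% = DMSO wells and -100% = cell-free medium wells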
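HT-1080-IDH1KD cells (IDH1 knocked down), 750/well in RPMI with 5% FBS, treated with compound 48 h at 37 degrees C. Viability by CellTiter-Glo luminescence, normalised to DMSO and no-cell wells; concentration-response curves classed.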
TDP1 cell noCPT – qHTS for Inhibitors of human tyrosyl-DNA phosphodiesterase 1 (TDP1): qHTS in cells in absence of CPT. actives 15% (n = 420,000). Potency, µM (doses to about 46.2 µM), inactives show top-dose activity change, negative = growth inhibition, most hits filed as inhibitors. DT40 Tdp1-/- hTDP1 cells, no CPT, ATP luminescence, 48 h; further: potency means the concentration at half of the fitted maximal effect; nearly all actives have a fitted effect of over 55% in size
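Compound effects on proliferation are scored in DT40 Tdp1-/-;hTDP1 cells in the absence of CPT. ATP levels (CellTiter-Glo luminescence) are recorded after a ≥48 hr, 37 °C incubation.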
HT1080-NT tox – kills 2HG-producing HT-1080-NT fibrosarcoma cells | HT-1080-NT fibrosarcoma viability, CellTiter-Glo ATP luminescence, 48 h | actives 1.6% (n = 360,000) | Potency, µM (top dose mostly 46.1 µM), for inactives: top-dose activity, negative = less viability, actives largely listed as cytotoxic;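 further: NT is the 2HG producing partner of a matched IDH1 knockdown line; potency means the concentration at half of the fitted maximal effect; 0% = DMSO-treated cells and -100% = media-only wells without cells; nearly all actives have a fitted effect of over 55% in size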
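Fibrosarcoma NT cells, 750 per well in 5% FBS RPMI, were exposed to compound for 48 hours. Viability: CellTiter-Glo luminescence.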
DT40 TDP1 CPT – DT40-hTDP1 cell growth loss with CPT; chicken DT40 Tdp1-/-;hTDP1 cells + 20 nM CPT, ATP luminescence, 48 h; Potency, µM (top dose mostly 46.2 µM), for the others: at the top dose activity change, negative = growth inhibition, most hits filed as inhibitors; actives 12% (n = 420,000); AID 686979; further: potency means the concentration at half of the fitted maximal effect; nearly all actives have a fitted effect of over 55% in size
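Chicken DT40 Tdp1-/- cells complemented with human TDP1, 400 cells/well, exposed to compounds plus 20 nM camptothecin for at least 48 h at 37 C; viability read as ATP content by CellTiter-Glo luminescence.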
IL-1B inflam inh – inhibitors of inflammasome signaling (IL-1 beta secretion). THP-1 LPS/ATP IL-1B secretion, AlphaLISA, 16 h; hits give low values. activity change, % at 57.5 µM. actives 4.7% (n = 360,000). AID 743279; in the data active means activity change below about -50%; inconclusive means mostly about -30% to -49%
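Secreted IL-1B measured by AlphaLISA bead assay after 16 h compound exposure of THP-1 cells; compounds (final up to 57.5 uM) added 1 h before LPS (250 ng/mL) and ATP (1.25 mM) stimulation; lower signal means less secretion.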
ELG1 repair inh – inhibitors of ELG1-dependent DNA repair in HEK293T cells; AID 504467; actives 2.3% (n = 330,000); Potency, µM (top dose mostly 46.1 µM), without a hit: at the top dose activity change, negative = inhibition, hits mostly inhibitors; HEK293T ELG1-luciferase reporter, luminescence, 16 h; DNA damage induced by 5-fluorouridine; further: potency means the concentration at half of the fitted maximal effect; nearly all actives have a fitted effect of over 55% in size
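Reporter activity after DNA damage by 5-fluorouridine is monitored. Compound-treated cells incubate 16 hr at 37 °C, then ONE-Glo is added for 30 min before luminescence reading.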
Numbers without * were called inactive; [ ] = another dose, or the depositor's remark. Unless noted, the call rests on the fitted dose curve; in most records, active means well fitted curve in the direction sought with a large enough effect; inconclusive means small, poorly fitted or top-dose-only effect, or another doubt; inactive means no such curve, though single readings can be large; an effect the other way counts as inactive or inconclusive. Unless noted, on the % scale 0 is the no-effect control and ±100 the full control effect.

Screening Cc1ccc(CNC(=O)CCC(=O)N2CCSc3ccccc32)cc1 returned TDP1 cell noCPT 23.1µM* and DT40 TDP1 CPT inconclusive.
For Cn1c(Cl)c(C(=O)Nc2ccc(Cl)cc2)c2ccccc21 the results were HT1080 IDH1KD tx -22.5%, TDP1 cell noCPT 16.4µM*, HT1080-NT tox -3.9%, DT40 TDP1 CPT inconclusive, IL-1B inflam inh 55.8 and ELG1 repair inh 14.7%.
`COc1cc(/C=N/O)ccc1Oc1cnccn1` gave HT1080 IDH1KD tx 0.6%, TDP1 cell noCPT -3.0%, HT1080-NT tox 1.6%, DT40 TDP1 CPT 0.8%, IL-1B inflam inh 10.0 and ELG1 repair inh 0.1%.
`CO[C@H]1CN(C)C(=O)c2cc(NS(=O)(=O)c3ccccc3)ccc2OC[C@@H](C)N(Cc2ccccn2)C[C@@H]1C` gave HT1080 IDH1KD tx 15.2%, TDP1 cell noCPT 3.7%, HT1080-NT tox 15.3%, DT40 TDP1 CPT 6.0% and IL-1B inflam inh -11.6.
For COCC(C)n1c(C)cc(C(=O)COC(=O)CCc2nc3ccccc3c(=O)[nH]2)c1C (stereo not drawn) the results were HT1080 IDH1KD tx -5.9%, TDP1 cell noCPT -21.7%, HT1080-NT tox -11.7%, DT40 TDP1 CPT 5.5%, IL-1B inflam inh -17.6 and ELG1 repair inh 4.7%.
`O=C(COCC(=O)Nc1cccc(C(F)(F)F)c1)Nc1cccc(C(F)(F)F)c1` gave HT1080 IDH1KD tx inconclusive, TDP1 cell noCPT 25.9µM*, HT1080-NT tox inconclusive, DT40 TDP1 CPT inconclusive, IL-1B inflam inh inconclusive and ELG1 repair inh -1.0%.
O=[N+]([O-])c1ccc2[nH]c(=S)[nH]c2c1 was read as HT1080 IDH1KD tx -10.3%, TDP1 cell noCPT -16.7%, HT1080-NT tox 0.0%, DT40 TDP1 CPT 2.2% and IL-1B inflam inh 23.0.
Cc1cccc(N=Nc2c(N)n[nH]c2-c2ccc(Cl)cc2)c1 was read as HT1080 IDH1KD tx inconclusive, TDP1 cell noCPT inconclusive, HT1080-NT tox inconclusive, DT40 TDP1 CPT inconclusive, IL-1B inflam inh -54.1* and ELG1 repair inh -2.0%.
Screening COc1ccc(-c2csc(N(CCCN3CCOCC3)C(=O)c3ccco3)n2)cc1 returned HT1080 IDH1KD tx -13.3%, TDP1 cell noCPT 16.4µM*, HT1080-NT tox -21.9%, DT40 TDP1 CPT 18.4µM*, IL-1B inflam inh inconclusive and ELG1 repair inh 16.4µM*.
Screening OCC1OC(n2ccc3c(SCc4ccccc4)ncnc32)C(O)C1O (stereo not drawn) returned HT1080 IDH1KD tx -18.6%, TDP1 cell noCPT inconclusive, HT1080-NT tox -4.1%, DT40 TDP1 CPT -27.9% and IL-1B inflam inh -9.2.
Screening Cc1ccc(CNC(=O)c2ccc(S(=O)(=O)N3CCCCCC3)cc2)cc1 returned HT1080 IDH1KD tx inconclusive, TDP1 cell noCPT 4.11µM*, HT1080-NT tox -14.2%, DT40 TDP1 CPT 20.6µM* and IL-1B inflam inh 42.5.
Screening COc1ccccc1Nc1nc(-c2ccc(F)cc2)c2c(n1)-c1ccccc1OC2 returned TDP1 cell noCPT -19.0% and DT40 TDP1 CPT -4.8%.
`CCN(CC(=O)NCc1cccs1)S(=O)(=O)c1cccc(Br)c1` gave HT1080 IDH1KD tx 12.4%, TDP1 cell noCPT inconclusive, HT1080-NT tox -5.4%, DT40 TDP1 CPT -26.8%, IL-1B inflam inh -16.3 and ELG1 repair inh 13.0%.
Screening CCOc1ccc(-n2c(=O)c3c4c(sc3n(CC(=O)Nc3cccc(C(F)(F)F)c3)c2=O)CCCCC4)cc1 returned TDP1 cell noCPT -0.4% and DT40 TDP1 CPT 5.1%.
For COc1ccc(-c2csc3ncnc(N4CCN(c5ccccc5O)CC4)c23)cc1 the results were HT1080 IDH1KD tx -4.5%, TDP1 cell noCPT 16.4µM*, HT1080-NT tox 0.7%, DT40 TDP1 CPT inconclusive, IL-1B inflam inh -17.5 and ELG1 repair inh inconclusive.
Screening CC(NC(=O)C1CCCN1S(=O)(=O)c1ccccc1)c1ccccc1 (stereo not drawn) returned HT1080 IDH1KD tx 22.8%, TDP1 cell noCPT inconclusive, HT1080-NT tox 20.3%, DT40 TDP1 CPT inconclusive, IL-1B inflam inh 15.8 and ELG1 repair inh -0.8%.
`COc1cc(CNc2nc(C)c(-c3ccn(CC4CCCN(C)C4)n3)s2)ccc1F` (stereo not drawn) gave TDP1 cell noCPT 23.1µM* and DT40 TDP1 CPT -15.2%[9.04 µM].
Cc1ccc(C(=O)n2nc(C)c(S(=O)(=O)N3CCOCC3)c2C)cc1 was read as TDP1 cell noCPT inconclusive and DT40 TDP1 CPT -16.9%.
For CCc1ccc(NC(=O)Cn2nnc(C(=O)NCc3cccs3)c2N)cc1 the results were HT1080 IDH1KD tx -4.0%, TDP1 cell noCPT 0.7%, HT1080-NT tox -3.0%, DT40 TDP1 CPT 4.7%, IL-1B inflam inh 12.6 and ELG1 repair inh -3.2%.
`Oc1ccc(Br)cc1CNc1cnc2ccccc2c1` gave HT1080 IDH1KD tx -16.6%, TDP1 cell noCPT inconclusive, HT1080-NT tox -12.8%, DT40 TDP1 CPT inconclusive, IL-1B inflam inh -2.4 and ELG1 repair inh -8.5%.
For Cc1c(C)c2c(OCC(=O)NCc3cccnc3)cc3c(c2oc1=O)CCC(C)(C)O3 the results were HT1080 IDH1KD tx -3.5%, TDP1 cell noCPT -9.8%, HT1080-NT tox -8.7%, DT40 TDP1 CPT -4.5%, IL-1B inflam inh 11.0 and ELG1 repair inh -4.7%.
For O=C(N/N=C(\Cc1ncc[nH]1)c1ccccc1)c1cccnc1 the results were HT1080 IDH1KD tx inconclusive, TDP1 cell noCPT 4.61µM*, HT1080-NT tox inconclusive, DT40 TDP1 CPT 4.61µM*, IL-1B inflam inh 101.5 and ELG1 repair inh 9.2µM*.
`CC(C)=C1C2CCC1C(C(=O)Nc1sc(C)c(-c3ccc(C(C)C)cc3)c1C(N)=O)C2C(=O)O` (stereo not drawn) gave HT1080 IDH1KD tx 16.4µM*, TDP1 cell noCPT 16.4µM*, HT1080-NT tox inconclusive, DT40 TDP1 CPT 16.4µM*, IL-1B inflam inh -27.7 and ELG1 repair inh inconclusive.
Cc1cc(C)n(-c2ccn(Cc3ccc(Cl)cc3Cl)c(=O)n2)n1 was read as HT1080 IDH1KD tx -22.2%, TDP1 cell noCPT 16.4µM*, HT1080-NT tox -14.6%, DT40 TDP1 CPT 20.6µM*, IL-1B inflam inh -16.6 and ELG1 repair inh inconclusive.
`CC1=NN(C(=O)c2ccc(Cn3nc(C)c(Br)c3C)cc2)C(O)(C(F)(F)F)C1` (stereo not drawn) gave HT1080 IDH1KD tx -6.0%, TDP1 cell noCPT 0.581µM*, HT1080-NT tox -2.9%, DT40 TDP1 CPT 0.82µM*, IL-1B inflam inh 65.3 and ELG1 repair inh -28.9%.
For OC(c1ccc(F)c(F)c1)c1nc(-c2ccccc2)cs1 (stereo not drawn) the results were HT1080 IDH1KD tx -12.8%, TDP1 cell noCPT inconclusive, HT1080-NT tox -10.2%, DT40 TDP1 CPT inconclusive and IL-1B inflam inh -2.5.

High-throughput results: PubChem, National Center for Advancing Translational Sciences (NCATS)
